Source: PubChem BioAssay (NCATS)
“And” between values parts separate entries of the source, which are not always exact repeats. Identical values can stand only once. Records with an inconclusive call do not appear. The source made the active and inactive calls. Unless noted, the call rests on the fitted dose curve; in most records, active means well fitted curve in the direction sought with a large enough effect; inconclusive means small, poorly fitted or top-dose-only effect, or another doubt; inactive means no such curve, though single readings can be large; an effect the other way counts as inactive or inconclusive.

target: Cytochrome P450 1A2 (Homo sapiens) (UniProt P05177); assay: qHTS for inhibitors of CYPIA2 against the NCATS DSHEA and TCM libraries (AID 1919976); details: recombinant CYP1A2 enzyme activity, luminescence; series mostly up to 37 µM; activity change, negative = inhibition: at the top concentration;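 further: light from luciferin formed by CYP1A2 from a pro-luciferin substrate; on the % scale 0 is the no-effect control and ±100 the full control effect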
Sequence (P05177 whole entry, looked up): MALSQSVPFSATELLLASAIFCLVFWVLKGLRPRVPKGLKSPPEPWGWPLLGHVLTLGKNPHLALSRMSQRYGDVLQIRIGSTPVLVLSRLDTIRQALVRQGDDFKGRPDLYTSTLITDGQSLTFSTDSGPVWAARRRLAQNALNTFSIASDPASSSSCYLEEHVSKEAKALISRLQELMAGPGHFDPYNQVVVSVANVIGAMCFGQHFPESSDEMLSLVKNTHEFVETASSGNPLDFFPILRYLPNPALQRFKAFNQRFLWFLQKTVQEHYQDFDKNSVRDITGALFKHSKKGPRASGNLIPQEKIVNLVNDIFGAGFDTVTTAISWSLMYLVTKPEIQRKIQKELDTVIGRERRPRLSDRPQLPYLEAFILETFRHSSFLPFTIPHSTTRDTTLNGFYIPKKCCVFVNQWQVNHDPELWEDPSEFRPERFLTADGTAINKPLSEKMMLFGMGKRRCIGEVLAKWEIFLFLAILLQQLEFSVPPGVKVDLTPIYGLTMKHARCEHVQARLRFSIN
Summary of the method: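 Furafylline served as the plate control. Compounds met CYP1A2 and pro-luciferin substrate 15 min before NADPH regeneration solution (1x) was added; after 30-45 min at RT, P450-Glo reagent was added for 30 min and luminescence was measured.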

| Compound | activity change, negative = inhibition |
| --- | --- |
| O=C(O)c1ccccc1O | 18.3% (inactive) |
| O=C1O[C@H]([C@@H](O)CO)C(O)=C1O | -23% (inactive) |
| CC12CCC(CC1)C(C)(C)O2 | -5.46% (inactive) |

tested on: not listed separately; assay: qHTS Counterscreen for compound interference against the NCATS DSHEA and TCM libraries (AID 1919978); details: firefly luciferase detection reagent interference, luminescence;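 further: compounds preincubated with 1 µM D-luciferin or buffer before detection reagent; % of control where 0% means no effect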
Summary of the method: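 Luminescence counterscreen for detection-kit interference: compounds at 19.5 nM–39.8 uM final, 15 min RT with 1 uM D-luciferin or buffer only; detection reagent added, 30 min RT, then read.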

| Compound | max response |
| --- | --- |
| O=C(O)c1ccccc1O | -0.219% (inactive) |
| NC(N)=NCCC[C@H](N)C(=O)O | -2.87% (inactive) |
| O=C1O[C@H]([C@@H](O)CO)C(O)=C1O | -0.0092% (inactive) |
| CC12CCC(CC1)C(C)(C)O2 | -1.5% (inactive) |
| CC1=C(C/C=C(\C)CCC[C@H](C)CCC[C@H](C)CCCC(C)C)C(=O)c2ccccc2C1=O | -2.28% (inactive) |

tested on: not listed separately; assay: Dual reporter qHTS for agonist of Pregnane X Receptor (hPXR) against the NCATS DSHEA and TCM libraries: Fluorescence readout (AID 1920058); details: PXR dual reporter cells; series mostly up to 40 µM; activation: at the top concentration; further: 0% is about no effect
Summary of the method: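 In this qHTS counter-read, reporter-bearing HepG2 cells in charcoal-stripped serum received substances for approximately 24 h before viability was assessed fluorometrically with CellTiter-Fluor.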

| Compound | activation |
| --- | --- |
| O=C(O)c1ccccc1O | -4.17% (inactive) |
| NC(N)=NCCC[C@H](N)C(=O)O | 16.3% (inactive) |
| O=C1O[C@H]([C@@H](O)CO)C(O)=C1O | 10.1% (inactive) |
| CC12CCC(CC1)C(C)(C)O2 | 17.8% (inactive) |
| CC1=C(C/C=C(\C)CCC[C@H](C)CCC[C@H](C)CCCC(C)C)C(=O)c2ccccc2C1=O | 15.9% (inactive) |

target: Nuclear receptor subfamily 1 group I member 2 (Homo sapiens) (UniProt O75469); assay: Dual reporter qHTS for agonist of Pregnane X Receptor (hPXR) against the NCATS DSHEA and TCM libraries: Luminescence readout (AID 1920059); details: hPXR dual reporter cells, luciferase luminescence agonist; series mostly up to 40 µM; activation: at the top concentration; further: 0% is about no effect
Sequence (O75469 whole entry, looked up): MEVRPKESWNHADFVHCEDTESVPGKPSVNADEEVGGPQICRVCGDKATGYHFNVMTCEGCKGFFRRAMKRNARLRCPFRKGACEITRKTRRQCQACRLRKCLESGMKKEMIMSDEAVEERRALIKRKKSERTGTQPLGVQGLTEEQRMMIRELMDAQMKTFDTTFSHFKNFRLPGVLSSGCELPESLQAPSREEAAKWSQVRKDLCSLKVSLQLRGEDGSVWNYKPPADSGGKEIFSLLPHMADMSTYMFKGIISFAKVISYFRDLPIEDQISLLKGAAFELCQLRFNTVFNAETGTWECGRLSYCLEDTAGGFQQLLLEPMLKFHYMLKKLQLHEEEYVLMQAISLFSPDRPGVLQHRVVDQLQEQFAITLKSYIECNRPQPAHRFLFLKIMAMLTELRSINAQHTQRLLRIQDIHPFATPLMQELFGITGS
Summary of the method: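 hPXR-LucHepG2 cells in phenol red-free DMEM with 5% charcoal-stripped FBS, 2000 cells/well, attached 5 h, then exposed 24 h at 37C to compounds; rifampicin as positive agonist control (2.8 nM–92 uM). Luciferase luminescence read.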

| Compound | activation |
| --- | --- |
| O=C(O)c1ccccc1O | -3.78% (inactive) |
| NC(N)=NCCC[C@H](N)C(=O)O | 1.32% (inactive) |
| O=C1O[C@H]([C@@H](O)CO)C(O)=C1O | 8.86% (inactive) |
| CC12CCC(CC1)C(C)(C)O2 | 2.33% (inactive) |

target: Nuclear receptor subfamily 1 group I member 2 (Homo sapiens) (UniProt O75469); assay: Dual reporter qHTS for antagonist of Pregnane X Receptor (hPXR) against the NCATS DSHEA and TCM libraries: Luminescence Readout (AID 1920060); details: hPXR dual reporter cells, luciferase luminescence, antagonist mode; series mostly up to 40 µM; activity change, negative = inhibition: at the top concentration;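 further: HepG2 cells carrying hPXR luciferase reporter stimulated with rifampicin at 2 µM; 0% is about no effect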
Summary of the method: (§1)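 hPXR-Luc HepG2 cells exposed 24 h at 37 C to compounds with 2 uM rifampicin in antagonist mode; luciferase luminescence measured by ONE-Glo, with CellTiter-Fluor viability read beforehand.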

| Compound | activity change, negative = inhibition |
| --- | --- |
| O=C(O)c1ccccc1O | -18.1% (inactive) |
| NC(N)=NCCC[C@H](N)C(=O)O | -18.5% (inactive) |
| CC12CCC(CC1)C(C)(C)O2 | -10.7% (inactive) |
| CC1=C(C/C=C(\C)CCC[C@H](C)CCC[C@H](C)CCCC(C)C)C(=O)c2ccccc2C1=O | 22.5% (inactive) |

tested on: not listed separately; assay: Dual reporter qHTS for antagonist of Pregnane X Receptor (hPXR) against the NCATS DSHEA and TCM libraries: Fluorescence Readout (AID 1920061); details: PXR dual reporter cells, antagonist mode; series mostly up to 40 µM; activity change, negative = inhibition: at the top concentration; further: 0% is about no effect
Summary of the method: as §1

| Compound | activity change, negative = inhibition |
| --- | --- |
| O=C(O)c1ccccc1O | 1.87% (inactive) |
| NC(N)=NCCC[C@H](N)C(=O)O | 8.56% (inactive) |
| O=C1O[C@H]([C@@H](O)CO)C(O)=C1O | 19.9% (inactive) |
| CC12CCC(CC1)C(C)(C)O2 | 16.4% (inactive) |
| CC1=C(C/C=C(\C)CCC[C@H](C)CCC[C@H](C)CCCC(C)C)C(=O)c2ccccc2C1=O | 16% (inactive) |

tested on: not listed separately; assay: qHTS drug screen for cell cycle checkpoint inhibitors in PARPi-resistant BRCA-mutant ovarian cancer cell lines. (AID 1963452; calls by dose curve); details: PEO1/OlaR viability, CellTiter-Glo luminescence, 96 h; hits give low values
Summary of the method: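 PEO1, PEO4 and PEO1/OlaR ovarian cancer cells, 600 per well, exposed 96 h at 37C to a dilution series. Viability read by CellTiter-Glo luminescence, normalized to DMSO and empty wells; activity summarized as Z-AUC.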

| Compound | Z-AUC |
| --- | --- |
| CN(N=O)C(=O)N[C@@H]1[C@@H](O)[C@H](O)[C@@H](CO)O[C@@H]1O | 1.08 (inactive) |
| C[C@H]1O[C@@H](n2cc(F)c(=O)[nH]c2=O)[C@H](O)[C@@H]1O | 0.97 (inactive) |
| CCCCN(CCCC)CC(O)c1cc(Cl)cc2c1-c1ccc(Cl)cc1/C2=C/c1ccc(Cl)cc1 (stereo not drawn) | -0.171 (inactive) |
| CCN(CC)CCNC(=O)c1c(C)[nH]c(/C=C2\C(=O)Nc3ccc(F)cc32)c1C | -0.535 (inactive) |
| CC(=O)OCC(=O)[C@@]1(O)CC[C@H]2[C@@H]3CCC4=CC(=O)CC[C@]4(C)[C@H]3C(=O)C[C@@]21C | -1.11 (inactive) |
| O=C1Nc2ccc(Cl)cc2[C@@](C#CC2CC2)(C(F)(F)F)O1 | -0.995 (inactive) and -0.662 (inactive) |
| Nc1ncnc2c1ncn2[C@@H]1O[C@H](CO)[C@@H](O)[C@H]1O | 0.682 (inactive) |
| Cn1c(=O)c2c(ncn2CC2OCCO2)n(C)c1=O | -0.883 (inactive) |
| CC(C)c1c(C(=O)Nc2ccccc2)c(-c2ccccc2)c(-c2ccc(F)cc2)n1CC[C@@H](O)C[C@@H](O)CC(=O)O | -0.739 (inactive) |
| CCN(CC)CCCC(C)Nc1c2ccc(Cl)cc2nc2ccc(OC)cc12 (stereo not drawn) | -0.243 (inactive) |
| CC[C@H]1CN2CCc3cc(OC)c(OC)cc3[C@@H]2C[C@@H]1C[C@H]1NCCc2cc(OC)c(OC)cc21 | -0.485 (inactive) |
| NC(=O)c1ncn([C@@H]2O[C@H](CO)[C@@H](O)[C@H]2O)n1 | -0.199 (inactive) |
| COc1ccc2[nH]c(S(=O)Cc3ncc(C)c(OC)c3C)nc2n1 (stereo not drawn) | -1.06 (inactive) |
| OC[C@H]1O[C@@H](O[C@@H]2[C@@H](CO)O[C@](O)(CO)[C@H]2O)[C@H](O)[C@@H](O)[C@H]1O | -0.433 (inactive) |
| Cc1c(O)cccc1C(=O)N[C@@H](CSc1ccccc1)[C@H](O)CN1C[C@H]2CCCC[C@H]2C[C@H]1C(=O)NC(C)(C)C | -0.819 (inactive) |
| CC1=C(/C=C/C(C)=C/C=C/C(C)=C/C(=O)O)C(C)(C)CCC1 | -0.215 (inactive) |
| NC(=O)c1ncn([C@@H]2O[C@H](CO)[C@@H](O)[C@H]2O)c1N | -0.269 (inactive) |
